Test results: the supplement of paper PMC3545927
The other results are listed elsewhere or left out. The true hit rate is not given.

Target: furin, P09958
Assay: furin cleavage Z-score vs untreated control; higher = more cleavage, active = 3.5 or more, inactive = 1 or less, 8 variable residues between constant flanks
In short: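 The cleavage Z-score is the log read count relative to furin-free reactions, lowess-adjusted and scaled by median absolute deviation. Counts came from sequencing DNA released from bead-bound 8-mer peptide–cDNA fusions after digestion with purified furin for 7.5, 15 or 30 min.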
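Also: purified furin at 1:10 enzyme:substrate in 50 mM HEPES pH 7.5.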

Sequence of furin, P09958 (P09958 whole entry): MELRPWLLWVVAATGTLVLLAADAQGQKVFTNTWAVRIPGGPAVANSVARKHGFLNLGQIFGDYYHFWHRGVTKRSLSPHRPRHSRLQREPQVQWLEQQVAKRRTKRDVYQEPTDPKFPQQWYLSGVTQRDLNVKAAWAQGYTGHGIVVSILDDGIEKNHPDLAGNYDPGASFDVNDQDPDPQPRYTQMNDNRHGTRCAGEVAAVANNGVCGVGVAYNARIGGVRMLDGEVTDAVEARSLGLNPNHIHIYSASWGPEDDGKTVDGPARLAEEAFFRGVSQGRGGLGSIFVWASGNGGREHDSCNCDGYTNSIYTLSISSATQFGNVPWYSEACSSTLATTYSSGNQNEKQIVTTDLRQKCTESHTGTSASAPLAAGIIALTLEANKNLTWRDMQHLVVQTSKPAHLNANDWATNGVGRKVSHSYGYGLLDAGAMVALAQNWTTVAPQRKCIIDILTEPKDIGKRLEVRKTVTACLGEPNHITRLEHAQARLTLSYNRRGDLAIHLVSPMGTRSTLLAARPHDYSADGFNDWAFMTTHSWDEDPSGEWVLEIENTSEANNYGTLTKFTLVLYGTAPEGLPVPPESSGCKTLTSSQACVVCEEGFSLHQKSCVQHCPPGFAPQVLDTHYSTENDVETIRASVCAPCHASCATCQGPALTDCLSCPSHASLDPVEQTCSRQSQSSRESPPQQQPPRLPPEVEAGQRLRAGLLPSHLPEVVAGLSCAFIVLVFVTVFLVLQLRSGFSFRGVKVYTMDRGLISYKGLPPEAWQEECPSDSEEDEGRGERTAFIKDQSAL

Row | Sequence | furin cleavage Z-score (7.5 min) | furin cleavage Z-score (15 min) | furin cleavage Z-score (30 min)
1 | CAEVMTSTWVAGNASASA [HC2186] | -0.944 (inactive) | -0.894 (inactive) | -0.0736 (inactive)
2 | CALDQAETAGAGNASASA [HC827] | 0.305 (inactive) | 0.588 (inactive) | 0.353 (inactive)
3 | CAEVGCHRPSAGNASASA [HC2356] | 0.279 (inactive) | 0.829 (inactive) | 0.483 (inactive)
4 | CAALVTPCAAAGNASASA [HC1375] | -0.826 (inactive) | -0.333 (inactive) | -1.48 (inactive)
5 | CATIPCSGSWAGNASASA [HC1844] | -0.402 (inactive) | -1.52 (inactive) | -0.285 (inactive)
6 | CASPSVRKRQAGNASASA [FS-1084] | 1.65 | 1.54 | 0.547 (inactive)
7 | CAGKKRRPVKAGNASASA [DV1] | 0.52 (inactive) | 1.23 | 0.39 (inactive)
8 | CAPRLRRKRQAGNASASA [FS-1243] | 10.3 (active) | 9.75 (active) | 8.73 (active)
9 | CAFTSRFKRQAGNASASA [FS-420] | 10.7 (active) | 10.3 (active) | 8.02 (active)
10 | CAGKSRRKRQAGNASASA [FS-1328] | 11.6 (active) | 12.5 (active) | 8.34 (active)
11 | CAVSVRRKRQAGNASASA [FS-516] | 11.2 (active) | 12.2 (active) | 9.86 (active)
12 | CATTPWSGSWAGNASASA [HC47] | -0.899 (inactive) | -0.0349 (inactive) | -1.02 (inactive)
13 | CAVICCSMSYAGNASASA [HC2004] | -1.33 (inactive) | -0.628 (inactive) | 0.99 (inactive)
14 | CAEKSRAKRQAGNASASA [FS-231] | 9.72 (active) | 8.1 (active) | 6.51 (active)
15 | CANQVEGEVQAGNASASA [HC687] | -1.48 (inactive) | -0.19 (inactive) | -1.34 (inactive)
16 | CARVPCHRPSAGNASASA [HC2313] | -0.0296 (inactive) | 0.363 (inactive) | -0.117 (inactive)
17 | CAFRNRNQRIAGNASASA [FS-235] | -0.28 (inactive) | -1.55 (inactive) | 0.794 (inactive)
18 | CAFRVRSRRWAGNASASA [FS-328] | 8.66 (active) | 9.61 (active) | 9.2 (active)
19 | CARDVRSRRPAGNASASA [FS-1393] | 0.0934 (inactive) | 0.513 (inactive) | 0.621 (inactive)
20 | CAQKVRPRRWAGNASASA [FS-80] | 9.9 (active) | 11.7 (active) | 9.5 (active)
21 | CAQKDRARRPAGNASASA [FS-1605] | 0.51 (inactive) | -1.09 (inactive) | 0.363 (inactive)
22 | CAPLKRSVSLAGNASASA [FS-2876] | 0.317 (inactive) | 2.22 | 2.88
